Experimental findings from PubChem BioAssay (NCI) are described below.

Among the test systems are NCI-H23 lung; NCI-H226 lung; NCI-H322M lung; HOP-62 NSCLC; NCI-H460 lung; HOP-92 NSCLC; NCI-H522 lung; A549/ATCC NSCLC; 786-0 renal; COLO 205 colon.
Holding throughout (experiment): NCI-60 one-dose screen, 48 h (100 = growth as untreated, 0 = no growth, -100 = all killed)
Common to all, as to details: 10 µM unless noted

Molecules are shown by their SMILES. The panel holds about 83,000 compounds, 20% with a hit somewhere; the sample as a whole holds those more often.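 How to read the values: 0–100, growth inhibition (40 = 60% inhibited); 0, no net growth; -100 to 0, cell death (-40 = 40% of starting cells died; -100 = all dead).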 A number with no mark means an inactive call. Activity calls are given as the source filed them. The calls were made as follows: active = growth percent below 10; inactive = the rest.

For the compound `Cc1cnc(NC(=O)C(Cc2ccccc2)NC(=O)c2ccccc2)s1` (centres undefined), the growth with NCI-H23 lung was 86%; in the experiment on NCI-H226 lung it was 70.2%; in the experiment with NCI-H322M lung, 105%; in the experiment on HOP-62 NSCLC it was 84.1%; in the experiment with NCI-H460 lung, 74.3%; with HOP-92 NSCLC it was 19.1%. For the same compound, the growth is 63.9% with NCI-H522 lung, 90.7% with A549/ATCC NSCLC and 96.9% with 786-0 renal.

As for `COc1cccc2nc(Nc3ccc(NC(=O)c4ccc5ncccc5c4)cc3)ccc12`, the growth with NCI-H23 lung was 92.8%; in the experiment with NCI-H226 lung it was 97.5%; in the experiment with NCI-H322M lung it was 81.4%; in the experiment with HOP-62 NSCLC it was 91.9%; with NCI-H460 lung, 84.8%; with HOP-92 NSCLC, 111%. Also, the growth in the experiment with NCI-H522 lung was 99.9%; in the experiment on A549/ATCC NSCLC, 78.1%; with 786-0 renal, 42.7%.

`COc1ccccc1OCC(=O)Nc1sc2c(c1C(N)=O)CCC2`: the growth in the experiment on NCI-H23 lung was 114%; in the experiment on NCI-H226 lung, 80.7%; in the experiment with NCI-H322M lung, 105%; in the experiment on HOP-62 NSCLC, 49.7%; in the experiment with NCI-H460 lung, 25.6%; in the experiment on HOP-92 NSCLC it was 2.69% (active). Besides, the growth in the experiment with NCI-H522 lung is 84.1%; in the experiment on A549/ATCC NSCLC it was 85.8%; with 786-0 renal, 75.1%.

`COc1cc(-c2csc(NC(=O)c3cc(C(F)(F)F)cc(C(F)(F)F)c3)n2)cc(OC)c1OC`: the growth in the experiment with NCI-H23 lung was -10.2% (active); in the experiment on NCI-H226 lung it was 23.6%; in the experiment on NCI-H322M lung, 32.7%; in the experiment with HOP-62 NSCLC, 46.4%; in the experiment on NCI-H460 lung, 13.8%; in the experiment with HOP-92 NSCLC, -10.6% (active). Also, the growth with NCI-H522 lung is 3.92% (active); in the experiment on A549/ATCC NSCLC, 26.3%; in the experiment with 786-0 renal it was 41.6%.

Turning to `CC(=O)/C=C/c1cc2cc(Cl)ccc2[nH]c1=O`, the growth in the experiment with NCI-H23 lung was 87.5%; with NCI-H226 lung, 85.1%; in the experiment on NCI-H322M lung, 90.5%; with HOP-62 NSCLC, 68%; in the experiment on NCI-H460 lung, 78.5%; in the experiment on HOP-92 NSCLC, 94.5%. Further, the growth in the experiment on NCI-H522 lung was 75.2%; in the experiment with A549/ATCC NSCLC, 85.2%; in the experiment on 786-0 renal, 74.5%.

On to `COc1ccc(/C=C/C(=O)OCC(=O)NNC(=O)c2ccccc2)cc1OC`, for which the growth in the experiment with NCI-H23 lung is 106%; in the experiment on NCI-H226 lung it was 103%; in the experiment on NCI-H322M lung it was 117%; with HOP-62 NSCLC, 84.1%; in the experiment with NCI-H460 lung, 110%; with HOP-92 NSCLC it was 79.3%. Besides, the growth with NCI-H522 lung was 104%; with A549/ATCC NSCLC it was 99.2%; with 786-0 renal, 99.8%.

`COc1cc(/C=C2\C=C(c3ccc(F)cc3)N(Cc3ccccc3)C2=O)cc(OC)c1OC`: the growth was 62.6% in the experiment with NCI-H23 lung; 56.7% with NCI-H226 lung; 61.4% in the experiment on NCI-H322M lung; 108% in the experiment on HOP-62 NSCLC; 66.4% with NCI-H460 lung; 35% in the experiment on HOP-92 NSCLC. For the same compound, the growth with NCI-H522 lung was 90.6%; in the experiment on A549/ATCC NSCLC, 56.4%; with 786-0 renal, 66.6%.

In the case of `O=S(=O)(NCCCNc1nccc(-c2c(-c3ccccc3)nc3sccn23)n1)c1ccc(F)cc1`, the growth in the experiment on NCI-H23 lung is 38%; with NCI-H226 lung, 24.2%; with NCI-H322M lung, 68.3%; with HOP-62 NSCLC it was 89%; in the experiment on NCI-H460 lung, 47.9%; in the experiment with HOP-92 NSCLC, 86.9%. Further, the growth in the experiment on NCI-H522 lung is 38.4%; with A549/ATCC NSCLC, 43.6%; in the experiment on 786-0 renal it was 44.8%.

In the case of `COc1cccc(-c2nc3sccn3c2-c2ccnc(NCCNS(=O)(=O)c3ccccc3)n2)c1`, the growth with NCI-H23 lung is 65.8%; with NCI-H226 lung, 43.1%; in the experiment with NCI-H322M lung, 81.7%; with HOP-62 NSCLC, 114%; in the experiment on NCI-H460 lung, 62.4%; in the experiment on HOP-92 NSCLC it was 62.6%. Besides, the growth in the experiment with NCI-H522 lung is 49.5%; with A549/ATCC NSCLC, 64.8%; in the experiment on 786-0 renal, 56.7%.

On to `CC1=NN2C(=NC3=C(CCC/C3=C\c3ccc(Cl)cc3)C2c2ccc(Cl)cc2)S1` (centres undefined), for which the growth was 97.8% in the experiment on NCI-H23 lung; 101% with NCI-H226 lung; 104% with NCI-H322M lung; 115% in the experiment with HOP-62 NSCLC; 101% in the experiment on NCI-H460 lung; 77.9% with HOP-92 NSCLC. Moreover, the results for the growth in the experiment on NCI-H522 lung, in the experiment on A549/ATCC NSCLC and with 786-0 renal were 83.3%, 87% and 97.2%, respectively.

As to `COC1=CC(c2ccc[nH]2)=N/C1=C\c1[nH]c(C)c(C(=O)CCCCC(=O)Nc2ccccc2)c1C`, the growth with NCI-H23 lung is 34.4%; with NCI-H226 lung, 44.1%; in the experiment on NCI-H322M lung, 87.3%; with HOP-62 NSCLC, 80.7%; in the experiment on NCI-H460 lung, -38.8% (active); in the experiment with HOP-92 NSCLC it was -71.4% (active). Moreover, the growth in the experiment with NCI-H522 lung is -45.3% (active); in the experiment on A549/ATCC NSCLC, -21.4% (active); in the experiment on 786-0 renal it was 93.5%.

`COc1cc(C2C3=C(COC3=O)Nc3c2ccc2c3CCCC2)cc2c1OCO2` (centres undefined): the growth is 16.4% in the experiment with NCI-H23 lung; -5.06% (active) in the experiment with NCI-H226 lung; 47% in the experiment with NCI-H322M lung; 21.9% with HOP-62 NSCLC; 3.74% (active) in the experiment on NCI-H460 lung; 127% with HOP-92 NSCLC. Moreover, the growth with NCI-H522 lung is -35.1% (active); in the experiment on A549/ATCC NSCLC it was 25%; with 786-0 renal, 18.7%; in the experiment on COLO 205 colon it was -67.7% (active).

Consider `O=C(O)c1cccc([N+](=O)[O-])c1/C=C/c1ccccc1`, for which the growth with NCI-H23 lung was 102%; in the experiment with NCI-H226 lung, 96.9%; in the experiment on NCI-H322M lung, 90.5%; in the experiment on HOP-62 NSCLC it was 92.6%; in the experiment on NCI-H460 lung, 103%; in the experiment with HOP-92 NSCLC, 112%. The growth in the experiment with NCI-H522 lung was 116%; in the experiment with A549/ATCC NSCLC, 104%; in the experiment with 786-0 renal it was 98.1%; with COLO 205 colon, 98.9%.

Turning to `C#CCC1(c2ccc(F)c(F)c2)NS(=O)(=O)c2ccccc21` (centres undefined), the growth is 98.1% in the experiment on NCI-H23 lung; 103% with NCI-H226 lung; 90.5% with NCI-H322M lung; 86.2% in the experiment with HOP-62 NSCLC; 108% in the experiment with NCI-H460 lung; 106% with HOP-92 NSCLC. Moreover, the growth with NCI-H522 lung is 65.5%; in the experiment on A549/ATCC NSCLC, 76.9%; in the experiment with 786-0 renal it was 101%; in the experiment on COLO 205 colon, 110%.
